Laboratory results taken from PubChem BioAssay AID504332 (National Center for Advancing Translational Sciences (NCATS), 2011).
Screen size: about 350,000 compounds; about 31,000 (8.9%) were called active. Inconclusive results (about 15%) are left out. Shown is part of a subset that was picked to be rich in actives. Values without a mark were called inactive. The call rests on the fitted dose curve; in most records, active means well fitted inhibition curve with a large enough effect; inconclusive means small, poorly fitted or top-dose-only effect; inactive means no such curve, though single readings can be large or run the other way.

Biological target: Histone-lysine N-methyltransferase EHMT2 (Homo sapiens) (UniProt Q96KQ7)
Test: qHTS Assay for Inhibitors of Histone Lysine Methyltransferase G9a; further: nearly all actives have a fitted effect of over 75% in size
Details: G9a H3K9 monomethylation, AlphaScreen, 2 h; series mostly up to 59 µM; activity, negative = inhibition: at the top concentration
Summary of the method: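 Using a bead-based AlphaScreen, monomethylated H3K9 product from 2 h room-temperature reactions (G9a 20 nM, peptide 500 nM, SAM 20 uM) was detected with 0.5 ug/mL rabbit anti-H3K9me1 antibody.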
On the % scale 0 is the no-effect control and ±100 the full control effect; potency means the concentration at half of the fitted maximal effect.

Sequence of Histone-lysine N-methyltransferase EHMT2 (Homo sapiens) (Q96KQ7 913-1193 limits assumed): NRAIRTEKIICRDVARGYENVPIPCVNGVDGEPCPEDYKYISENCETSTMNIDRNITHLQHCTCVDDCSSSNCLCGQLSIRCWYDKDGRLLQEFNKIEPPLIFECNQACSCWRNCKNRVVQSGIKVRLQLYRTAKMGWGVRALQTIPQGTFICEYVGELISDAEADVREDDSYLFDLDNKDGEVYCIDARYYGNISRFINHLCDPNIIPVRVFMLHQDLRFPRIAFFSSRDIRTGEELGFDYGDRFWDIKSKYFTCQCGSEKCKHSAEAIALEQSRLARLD

| SMILES | Potency | activity, negative = inhibition |
| --- | --- | --- |
| CC1CC(=O)Nc2ccccc2N1C(=O)COc1ccc2cc(Br)ccc2c1 (stereo unspecified) |  | -5.57% [at 2.33 µM] |
| Cc1ccc2nc(N3CCN(c4cccc(Cl)c4)CC3)c3nnnn3c2c1 |  | 27.6% |
| Cc1cc(C)c2nc(-c3cccnc3)cc(C(=O)Nc3ccc(S(=O)(=O)Nc4onc(C)c4C)cc3)c2c1 | 50.1 µM (active) |  |
| CCC(=O)Nc1ccc(-c2ccc(N3CCCCC3)nn2)cc1 |  | 8.38% |
| O=C(NCc1ccco1)C(=O)c1cn(CC(=O)N2CCCCCC2)c2ccccc12 | 50.1 µM (active) |  |
| Cc1ccc(NC(=S)N(CCCN2CCCC2)Cc2cccn2Cc2ccc(Cl)cc2)cc1 | 50.1 µM (active) |  |
| CC(=O)c1c(C)[nH]c(C(=O)OCC(=O)Nc2cc(S(=O)(=O)N3CCCCC3)ccc2C)c1C |  | -1.48% |
| Oc1ccccc1-c1cc(-c2ccc(Cl)cc2)n[nH]1 |  | -5.84% [at 102 µM] |
| CCOc1ccc(N2C(=O)CC(N(CCc3ccc(OC)c(OC)c3)C(=S)Nc3ccccc3)C2=O)cc1 (stereo unspecified) |  | 1.28% |
| COc1ccccc1C(=O)NCCC(=O)NN1C(=O)NC2(CCCCC2)C1=O | 50.1 µM (active) |  |
| COc1cc(C2C3C(=O)N(c4ccccc4)C(=O)C3ON2c2ccccc2)ccc1O (stereo unspecified) |  | 12.5% |
| CC1CN(c2nc(-c3ccccc3)nnc2-c2ccccc2)CC(C)O1 (stereo unspecified) |  | 8.32% [at 102 µM] |
| C[n+]1ccccc1C1CCCC/C1=N\Nc1ccc([N+](=O)[O-])cc1[N+](=O)[O-] (stereo unspecified) | 2 µM (active) |  |
| O=C(Nc1cccc(C(F)(F)F)c1)c1cnccn1 |  | 7.12% [at 102 µM] |
| O=C(Nc1cc(C(F)(F)F)ccc1Cl)c1nc2ccccc2nc1N1CCCCC1 |  | -43.5% |
| O=C1CCCN1C(=O)COc1ccc([N+](=O)[O-])cc1 |  | 4.7% |
| CN(C)CCOC1c2ccccc2-c2ccccc21 | 22.4 µM (active) |  |
| CCOc1ccc(C(C)=O)cc1COC(=O)CN1C(=O)NC2(CCCC2)C1=O | 56.2 µM (active) |  |
| COc1ccc(OC)c(NC(=O)CSC2=Nc3ccccc3C3=NC(CC(=O)NCc4ccc(F)cc4)C(=O)N23)c1 (stereo unspecified) |  | -3.53% |
| COc1cccc2sc(Nc3nc(C)c(C(C)=O)s3)nc12 |  | 34.5% |
| CCCCn1c(N)c(N(CC)C(=O)c2ccc(N(C)S(=O)(=O)c3ccc(C)cc3)cc2)c(=O)[nH]c1=O |  | 8.91% [at 12.7 µM] |
| COc1cccc(CNC(=O)C2CCC(CNS(=O)(=O)c3cccs3)CC2)c1 (stereo unspecified) |  | -20% |

| SMILES | Potency | activity, negative = inhibition |
| --- | --- | --- |
| Cc1ccc(-c2cc(C(=O)Oc3ccccc3Cl)no2)cc1C |  | 134% |
| COCC1CCN(C(=O)C2CCC(=O)N(Cc3cccc(C(F)(F)F)c3)C2)CC1 (stereo unspecified) |  | 15.3% [at 12.7 µM] |
| O=C(Cn1ccc2cc(S(=O)(=O)N3CCCC3)ccc21)NCc1ccccc1 |  | 10.8% [at 102 µM] |
| CCSc1nnc(NC(=O)c2cc(=O)c3cc(C)c(C)cc3o2)s1 |  | -6.05% |
| COc1ccccc1NC(=O)/C=C/C(=O)O |  | -38.1% [at 102 µM] |
| COc1cccc(NC(=S)NCCCN2CCOCC2)c1 |  | 4.95% |
| COc1ccc(C(=O)N(CCN2CCOCC2)CC(=O)NC2CCCC2)cc1OC | 50.1 µM (active) |  |
| CCNC(=S)N1CCN(C(=O)c2ccco2)CC1 |  | 10.1% |
| CCOc1ccc(Nc2nc(Cl)nc(N3CCN(c4ccc(OC)cc4)CC3)n2)cc1 | 12.6 µM (active) |  |
| O=C(O)CCCN1C(=O)c2ccccc2Sc2ncccc21 | 50.1 µM (active) |  |
| COc1ccc(CNC(=O)C2CCN(C(=O)c3ccco3)CC2)cc1 |  | 16.9% [at 102 µM] |
| COc1cc(NC(=O)c2cc(C3CC3)nc3c2c(C)nn3-c2ccccc2)cc(OC)c1 |  | 5.19% |
| COc1ccc(C)cc1NC(=O)COCc1cc(-c2cccs2)on1 |  | 8.56% |
| CCc1noc(C)c1C(=O)Nc1nc2ccc(OC)cc2s1 |  | -2.24% [at 12.7 µM] |
| CCCNc1ncnc2c1c(-c1ccccc1)cn2-c1ccc(OCC)cc1 |  | -35.9% |
| Cc1ccc(-c2nc(C)sc2CC(=O)O)cc1 |  | -39.5% |
| c1ccc(C(c2ccccc2)N2CCN(Cc3nnnn3C3CCCCC3)CC2)cc1 |  | 1.35% |
| Cc1ccc(CN2C(=O)N/C(=C/c3cc(C)n(-c4ccccn4)c3C)C2=O)cc1 |  | -0.497% |
| CCCC(=O)Nc1nnc(-c2ccccc2)o1 | 39.8 µM (active) |  |
| CCCCn1c(=S)[nH]c2ccccc2c1=O |  | 25.5% |
| O=C(CN1CCN(CC(=O)Nc2ccc3c(c2)OCO3)CC1)Nc1ccc(F)cc1 |  | -4.1% [at 2.33 µM] |
| COc1cccc(CNC(=O)CN2C(=O)CCc3cc(S(=O)(=O)N4CCOCC4)ccc32)c1 |  | 23.9% |

| SMILES | Potency | activity, negative = inhibition |
| --- | --- | --- |
| CC(C)(C)c1cc(C(=O)NCc2cccnc2)ccn1 |  | 17.8% [at 0.501 µM] |
| COC(=O)c1sc2ncccc2c1OCc1ccc(Cl)cc1Cl |  | 15.5% |
| CCN(CCCNC(=O)Cn1ncc2c([nH]c3ccccc32)c1=O)c1cccc(C)c1 |  | -28% |
| CCOc1ccc(C(=O)Nc2cc(OC)ccc2OC)cc1 |  | 20% [at 102 µM] |
| C/C(=N\NC(=O)CC(C)C)c1c(C(F)(F)F)[nH]n(-c2nc3ccccc3s2)c1=O |  | -30.7% [at 102 µM] |
| CCN(CC)S(=O)(=O)c1ccc(-c2cn3ccc(C)cc3n2)cc1 |  | 4.83% [at 0.501 µM] |
| Cc1nc(C)c(C(=O)Nc2ccc(C)c(F)c2)o1 |  | 20.5% [at 12.7 µM] |
| Cc1cc(C)cc(N)c1 |  | 2.02% [at 0.501 µM] |
| CCCCn1c(N)c(N(CC)C(=O)/C=C/c2ccco2)c(=O)[nH]c1=O |  | -6.99% |
| CCOC(=O)C1CCN(C(=O)COc2cccc3ccccc23)CC1 |  | 9.04% [at 12.7 µM] |
| COc1ccc(CCNC(=O)CCc2c(C)nc3c(c(C)nn3-c3ccc(C)c(C)c3)c2C)c(OC)c1OC |  | -1.62% |
| Cc1nnc(NC(=O)/C=C/c2ccco2)s1 | 31.6 µM (active) |  |
| CCc1nc2cccnc2n1-c1ccc(CC(=O)Nc2c(C)cccc2C)cc1 |  | -10.5% |
| O=C(CC1SC(N2CCCC2)=NC1=O)Nc1ccc(C(=O)NCCc2ccc(F)cc2)cc1 (stereo unspecified) |  | 9.67% [at 0.501 µM] |
| COc1ccc(CNC(=O)/C(C#N)=C/c2cccc(OC)c2OC)cc1 |  | 44% [at 0.501 µM] |
| CCOc1ccc(C(NC(=O)c2cc(OC)c(OC)c(OC)c2)c2cc(Cl)c3cccnc3c2O)cc1 (stereo unspecified) |  | 32.7% |
| O=C(NC(=S)Nc1ccccc1N1CCCCC1)c1ccc(F)cc1 |  | -39.7% [at 102 µM] |
| CCOc1ccc(NC(=O)C(=O)NCCc2csc3nc(-c4ccccc4F)nn23)cc1 |  | 4.21% |
| CC(C)CC(=O)N1CCC(O)(CS(=O)(=O)Cc2ccccc2)CC1 |  | 11.5% [at 102 µM] |
| CCOc1ccc(NC(=O)CSc2c3c(nc4ccccc24)CCCC3)cc1 |  | 7.49% |
| Cc1ccc(S(=O)(=O)N2CCN(c3ccccc3)CC2)cc1C |  | 2.79% [at 102 µM] |
| Cc1c(NC(=O)c2cc(=O)c3ccccc3o2)c(=O)n(-c2ccccc2)n1C |  | 2.29% |
